# Measurements reported in article PMC11062922 (Nature Chemical Biology, 2023).
# Where two headings read alike, the source gives them in different places.
# Tests used:
# [1] = test system: FLT3; parameters: species or system human, MV4-11 + K-562 + COLO205 + SK-N-BE2 + OVCAR-8; conditions: read-out: apparent Kd, compound concentrations: 100 nM and 1000 nM (sheet 'Samples'), n = 1
# [2] = test system: RIPK3; parameters: species or system human, MV4-11 + K-562 + COLO205 + SK-N-BE2 + OVCAR-8; conditions: read-out: apparent Kd; compound concentrations: 100 nM and 1000 nM (sheet 'Samples'), CATDS: 0.17836354308348701; n = 1
# [3] = test system: STK26; parameters: species or system human, MV4-11 + K-562 + COLO205 + SK-N-BE2 + OVCAR-8; conditions: read-out: apparent Kd; compound concentrations: 100 nM and 1000 nM (sheet 'Samples'), CATDS: 0.187537130117577; n = 1
# [4] = test system: TTK; parameters: species or system human, MV4-11 + K-562 + COLO205 + SK-N-BE2 + OVCAR-8; conditions: read-out: apparent Kd; compound concentrations: 100 nM and 1000 nM (sheet 'Samples'), CATDS: 0.15958246539429699; n = 1
# [5] = test system: TTN; parameters: species or system human, MV4-11 + K-562 + COLO205 + SK-N-BE2 + OVCAR-8; conditions: read-out: apparent Kd, compound concentrations: 100 nM and 1000 nM (sheet 'Samples'), n = 1
# [6] = test system: MYLK3; parameters: species or system human, MV4-11 + K-562 + COLO205 + SK-N-BE2 + OVCAR-8; conditions: read-out: apparent Kd, compound concentrations: 100 nM and 1000 nM (sheet 'Samples'), n = 1
# [7] = test system: ILK; parameters: species or system human, MV4-11 + K-562 + COLO205 + SK-N-BE2 + OVCAR-8; conditions: read-out: apparent Kd; compound concentrations: 100 nM and 1000 nM (sheet 'Samples'), CATDS: 0.155345852963269; n = 1
# [8] = test system: MAP2K1; parameters: species or system human, MV4-11 + K-562 + COLO205 + SK-N-BE2 + OVCAR-8; conditions: read-out: apparent Kd; compound concentrations: 100 nM and 1000 nM (sheet 'Samples'), CATDS: 0.15695729249265; n = 1
# [9] = test system: TNIK; parameters: species or system human, MV4-11 + K-562 + COLO205 + SK-N-BE2 + OVCAR-8; conditions: read-out: apparent Kd; compound concentrations: 100 nM and 1000 nM (sheet 'Samples'), CATDS: 0.18945964172461099; n = 1
# [10] = test system: FLT4; parameters: species or system human, MV4-11 + K-562 + COLO205 + SK-N-BE2 + OVCAR-8; conditions: read-out: apparent Kd, compound concentrations: 100 nM and 1000 nM (sheet 'Samples'), n = 1
# [11] = test system: PDGFRB; parameters: species or system human, MV4-11 + K-562 + COLO205 + SK-N-BE2 + OVCAR-8; conditions: read-out: apparent Kd, compound concentrations: 100 nM and 1000 nM (sheet 'Samples'), n = 1
# [12] = test system: PIP4K2C; parameters: species or system human, MV4-11 + K-562 + COLO205 + SK-N-BE2 + OVCAR-8; conditions: read-out: apparent Kd, compound concentrations: 100 nM and 1000 nM (sheet 'Samples'), n = 1
# [13] = molecular target: Q6ZSR9 (human, UniProt Q6ZSR9); parameters: species or system MV4-11 + K-562 + COLO205 + SK-N-BE2 + OVCAR-8; conditions: read-out: apparent Kd; compound concentrations: 100 nM and 1000 nM (sheet 'Samples'), CATDS: 0.15174967066440201; n = 1
# [14] = test system: JAK2; parameters: species or system human, MV4-11 + K-562 + COLO205 + SK-N-BE2 + OVCAR-8; conditions: read-out: apparent Kd; compound concentrations: 100 nM and 1000 nM (sheet 'Samples'), CATDS: 0.29115403437322901; n = 1
# [15] = test system: NQO2; parameters: species or system human, MV4-11 + K-562 + COLO205 + SK-N-BE2 + OVCAR-8; conditions: read-out: apparent Kd; compound concentrations: 100 nM and 1000 nM (sheet 'Samples'), CATDS: 0.45168770198248398; n = 1
# [16] = test system: FN3KRP; parameters: species or system human, MV4-11 + K-562 + COLO205 + SK-N-BE2 + OVCAR-8; conditions: read-out: apparent Kd; compound concentrations: 100 nM and 1000 nM (sheet 'Samples'), CATDS: 0.10743943329960801; n = 1
# [17] = test system: MAPK10; parameters: species or system human, MV4-11 + K-562 + COLO205 + SK-N-BE2 + OVCAR-8; conditions: read-out: apparent Kd; compound concentrations: 100 nM and 1000 nM (sheet 'Samples'), CATDS: 0.114459990523153; n = 1
# [18] = test system: MAPK11; parameters: species or system human, MV4-11 + K-562 + COLO205 + SK-N-BE2 + OVCAR-8; conditions: read-out: apparent Kd; compound concentrations: 100 nM and 1000 nM (sheet 'Samples'), CATDS: 0.104421690058707; n = 1
# [19] = test system: MAPK14; parameters: species or system human, MV4-11 + K-562 + COLO205 + SK-N-BE2 + OVCAR-8; conditions: read-out: apparent Kd; compound concentrations: 100 nM and 1000 nM (sheet 'Samples'), CATDS: 0.43214609476913801; n = 1
# [20] = test system: MAPK9; parameters: species or system human, MV4-11 + K-562 + COLO205 + SK-N-BE2 + OVCAR-8; conditions: read-out: apparent Kd; compound concentrations: 100 nM and 1000 nM (sheet 'Samples'), CATDS: 0.13499142741698; n = 1
# [21] = test system: MAPKAPK2; parameters: species or system human, MV4-11 + K-562 + COLO205 + SK-N-BE2 + OVCAR-8; conditions: read-out: apparent Kd; compound concentrations: 100 nM and 1000 nM (sheet 'Samples'), CATDS: 0.49442009217898503; n = 1
# Sequence of Q6ZSR9 (Q6ZSR9 whole entry, looked up): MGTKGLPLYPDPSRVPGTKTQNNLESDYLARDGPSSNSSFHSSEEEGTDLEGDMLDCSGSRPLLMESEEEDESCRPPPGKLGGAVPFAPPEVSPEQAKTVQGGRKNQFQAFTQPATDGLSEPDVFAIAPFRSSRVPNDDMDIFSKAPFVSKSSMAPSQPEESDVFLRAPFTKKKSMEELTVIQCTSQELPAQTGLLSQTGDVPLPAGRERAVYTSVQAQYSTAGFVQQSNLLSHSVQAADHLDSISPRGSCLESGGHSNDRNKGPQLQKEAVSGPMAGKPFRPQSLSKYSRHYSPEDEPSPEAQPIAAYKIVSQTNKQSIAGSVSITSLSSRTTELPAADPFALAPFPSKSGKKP
structure (smiles),measurement,setting,value
Cc1ccc2c(c1)/C(=N/Nc1ccc(S(N)(=O)=O)cc1)C(=O)N2 [GW275944X],potency estimated from few doses,[1]; CATDS: 0.260396984763757,809 nM
same,potency estimated from few doses,[2],1700 nM
same,potency estimated from few doses,[3],1520 nM
same,potency estimated from few doses,[4],2270 nM
same,potency estimated from few doses,[5]; CATDS: 0.25287309010543901,851 nM
O=C1Nc2ccccc2/C1=C/Nc1ccc2[nH]c(=O)[nH]c2c1 [GW284408X],potency estimated from few doses,[1]; CATDS: 0.54453262493036503,348 nM
same,potency estimated from few doses,[6]; CATDS: 0.46220060091739101,485 nM
c1ccc(Nc2ncc(-c3ccccc3)o2)cc1 [GW549390X],potency estimated from few doses,[1]; CATDS: 0.74599434863178504,273 nM
same,potency estimated from few doses,[5]; CATDS: 0.37600950025420299,1330 nM
COc1cc[nH]c1/C=C1\C(=O)Nc2ccccc21 [RO0272159-000],potency estimated from few doses,[1]; CATDS: 0.77308167829792795,55.1 nM
same,potency estimated from few doses,[7],1910 nM
same,potency estimated from few doses,[8],1850 nM
same,potency estimated from few doses,[6]; CATDS: 0.17793919150823601,1280 nM
same,potency estimated from few doses,[9],1080 nM
COc1cc(Nc2ncc(-c3ccccc3)o2)cc(OC)c1OC [GW627512B],potency estimated from few doses,[1]; CATDS: 0.90210431278154302,20.2 nM
same,potency estimated from few doses,[10]; CATDS: 0.159173325469706,1850 nM
same,potency estimated from few doses,[11]; CATDS: 0.20817935834978499,858 nM
same,potency estimated from few doses,[12]; CATDS: 0.16088368333560399,1790 nM
same,potency estimated from few doses,[13],2170 nM
COc1ccccc1Nc1ncc(-c2ccccc2)o1.Cl [GW577921A],potency estimated from few doses,[1]; CATDS: 0.90882717599339502,14.3 nM
same,potency estimated from few doses,[14],370 nM
same,potency estimated from few doses,[11]; CATDS: 0.22396051882089299,1080 nM
COc1ccc(Nc2ncc(-c3ccccc3)o2)cc1OC.Cl [GW575533A],potency estimated from few doses,[1]; CATDS: 0.92036474930911705,4.09 nM
same,potency estimated from few doses,[11]; CATDS: 0.343232825956933,90.5 nM
CN1C(=O)C(c2c[nH]c3ccccc23)=C(c2c[nH]c3ccccc23)C1=O [RO0316045-000],potency estimated from few doses,[10]; CATDS: 0.55988503208503904,1370 nM
same,potency estimated from few doses,[15],2110 nM
COc1ccc(-c2nn3ncccc3c2-c2ccnc(Nc3ccc(Cl)c(C(F)(F)F)c3)n2)cc1 [GW829115X],potency estimated from few doses,[10]; CATDS: 1,635 nM
Cl.Cn1c(=O)c(Oc2ccc(F)cc2F)cc2cnc(NC(C)(C)CO)nc21 [RO3305411-001],potency estimated from few doses,[16],1390 nM
same,potency estimated from few doses,[17],1100 nM
same,potency estimated from few doses,[18],1550 nM
same,potency estimated from few doses,[19],21.6 nM
same,potency estimated from few doses,[20],640 nM
same,potency estimated from few doses,[21],16.8 nM
same,potency estimated from few doses,[12]; CATDS: 0.103791319343203,1590 nM
